Assay results as given in PubChem BioAssay.

Assay: probe aLAP1 signal on lysate-treated microarray – cell lysate, small-molecule microarray, COS7 lysate, primary screen (AID 1124);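 note: lysate comes from COS7 cells expressing LAP1 and is applied at 0.3 µg/mL; score merges spot fluorescence near 667 nm with signal-to-noise over triplicate slides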
Settings: probe aLAP1, fluorescence, higher = more signal

Row | Compound | composite z-score
1 | CC1CC/C=C\[C@H]2OC34C=CCN(C(C)(C)C)C(=O)[C@H]3N(CCCCCCO)C(=O)[C@@H]4C2C(=O)O1 (stereo not given in full) | 0.843
2 | C[C@@]1([C@@H](NC(=O)c2ccccc2)c2ccc(-c3ccccc3)cc2)C[C@H]1C1CCCCC1 | -0.0002
3 | COCCCNC(=O)[C@@]1(Cc2ccccc2N=[N+]=[N-])N=C(c2ccc(OCCCO)cc2)O[C@H]1c1ccccc1N=[N+]=[N-] | 0.889
4 | CCN(CC)c1ccc(N2CC=CC34O[C@@H]5/C=C\CCCOC(=O)C5[C@H]3C(=O)N(CCO)[C@@H]4C2=O)cc1 (stereo not given in full) | 0.485
5 | CC(C)(C)OC(=O)CC[C@]12N=C(c3ccc(OCCCO)cc3)O[C@H]1c1ccccc1N(CCS(=O)(=O)c1ccccc1)C2=O | 0.53
6 | CN1C(=O)C2C=CC(C(O)c3cccs3)N(Nc3ccccc3)C2C1=O (stereo not given) | -0.0235
7 | O=C1O[C@H](c2ccccc2)[C@H](c2ccccc2)N2[C@H]1[C@@H](C(=O)O)[C@]1(C(=O)Nc3ccc(C#CC4=CCCCC4)cc31)[C@H]2c1ccccc1OCCO | 0.834
8 | COc1cc(OC)c(C(O)C2C=CC3C(=O)NC(=O)C3N2Nc2ccc(Cl)cc2Cl)cc1Br (stereo not given) | 0.474
9 | C=CC[C@]1(C(=O)NCCCOC)N=C(c2ccc(OCCCO)cc2)O[C@H]1c1ccccc1N=[N+]=[N-] | 0.397
10 | Cc1ccc(S[C@]2(C(=O)NCCN3CCOCC3)CC(=O)N(Cc3ccccc3Cl)[C@@H]2c2ccc(CO)cc2)cc1 | 0.0897
11 | Cc1ccc(S[C@]2(C(=O)NCC(C)C)CC(=O)N(Cc3cc(C(F)(F)F)cc(C(F)(F)F)c3)[C@@H]2c2ccc(CO)cc2I)cc1 | 0.77
12 | CC(C)[C@@H](CO)NC(=O)[C@H]1[C@@H](c2ccccc2)N(c2ccccc2)O[C@@H]1C | 0.145
13 | C=CCOC(=O)[C@@H]1[C@H]2C(=O)O[C@H](c3ccccc3)[C@H](c3ccccc3)N2[C@H](c2ccc(OCCOC(=O)[C@@H]3C[C@@H]4C(=O)N[C@@H](CCCCN(C)C)C(=O)N4[C@@H]3c3ccc(O)cc3)cc2)[C@@]12C(=O)Nc1ccc(I)cc12 | -0.157
14 | COCCOC(=O)N1C(=O)[C@@]2(c3cc(C#CC4=CCCCC4)ccc31)[C@H](C(=O)Nc1nc3ccccc3s1)[C@H]1C(=O)O[C@H](c3ccccc3)[C@H](c3ccccc3)N1[C@@H]2c1ccccc1OCCO | -0.123
15 | CC(C)N1C(=O)[C@@]2(Cc3ccccc31)c1ccccc1C(=O)N(C1CCCCC1)[C@H]2c1ccc(CO)cc1 | 0.779
16 | O=C1O[C@H](c2ccccc2)[C@H](c2ccccc2)N2[C@H]1[C@@H](C(=O)O)[C@]1(C(=O)Nc3ccc(C#CCCO)cc31)[C@H]2c1ccc(O)cc1 | 0.514
17 | C=CC[C@@]1(C(=O)NCc2ccccc2)N=C(c2ccc(OCCCO)cc2)O[C@@H]1c1ccccc1N=[N+]=[N-] | 0.736
18 | COc1ccc(CCN2C(=O)[C@@]3(c4ccc([N+](=O)[O-])cc4)CC(=O)N(C4CCCCC4)[C@@H]3c3ccc(CO)cc32)cc1 | 0.347

Row | Compound | composite z-score
19 | C=CCOC(=O)[C@@H]1[C@H]2C(=O)O[C@H](c3ccccc3)[C@H](c3ccccc3)N2[C@H](c2ccc(OCCOC(=O)[C@@H]3C[C@@H]4C(=O)N[C@@H](CCCC[N+](C)(C)C)C(=O)N4[C@@H]3c3cccc(OCCO)c3)cc2)[C@@]12C(=O)Nc1ccc(I)cc12 | 0.0596
20 | O=C1[C@H]2C=C(Br)[C@H](C[C@@H]2OCCCCO)[C@@]12CO2 | 0.102
21 | O=C(NCc1ccccc1)[C@@]1(Cc2ccccc2)N=C(c2ccc(OCCCO)cc2)O[C@H]1c1ccccc1 | 1.4
22 | CCc1oc(CC[C@@H](CO)NC(=O)NCCn2cc(C3(O)CCCCC3)nn2)c(C(=O)OC)c1C(=O)OC | 0.731
23 | C=C(/C(=C/C[C@@H](OC(C)=O)c1ccc(OCCO)cc1)c1cnc2ccccc2c1)C(C)C | -0.0638
24 | COC(=O)[C@@]1(Cc2ccc(F)cc2)[C@H]2c3cc(C(=O)N(C)C)n(Cc4ccc(S(C)(=O)=O)cc4)c3C[C@H]2CN1C(=O)c1ccccc1 | 1.04
25 | O=C(NCc1ccc(F)cc1)[C@H]1C[C@H]2C(=O)N[C@@H](Cc3ccccc3)C(=O)N2[C@H]1c1ccc(O)cc1 | -0.516
26 | C=CC[C@@]1(C(=O)N(C)C)N=C(c2ccc(OCCCO)cc2)O[C@@H]1c1ccccc1N=[N+]=[N-] | 1.2
27 | C=C(COC)/C(=C/C[C@@H](OC(C)=O)c1ccc(OCCO)cc1)c1cc(C(=O)OC)ccc1OC | -0.413
28 | Cc1ccc(C(C)CC(O)C2C=CC3C(=O)N(C)C(=O)C3N2NC(=O)OC(C)(C)C)o1 (stereo not given) | 0.934
29 | CC(C)C[C@@H]1NC(=O)[C@H]2C[C@@H](C(=O)NCCCCCCN(C)C)[C@@H](c3ccc(O)cc3)N2C1=O | 0.588
30 | CN(C)CCCCCCNC(=O)[C@@H]1C[C@@H]2C(=O)N[C@@H](CCCCN)C(=O)N2[C@@H]1c1cccc(OCCO)c1 | 1.2
31 | [N-]=[N+]=NCc1ccccc1[C@H]1OC(c2ccc(OCCCO)cc2)=N[C@@]1(Cc1ccccc1)C(=O)NCc1ccccc1 | 0.444
32 | CCOC(=O)C[C@H]1[C@H](OC(=O)c2cc3ccccc3oc2=O)[C@@H](NC(=O)C2CCCCC2)c2cc(OCCCO)ccc2N1C(=O)c1ccccc1 | -0.0802
33 | [N-]=[N+]=NCc1ccccc1C[C@]1(C(=O)NCC(O)CO)N=C(c2ccc(OCCCO)cc2)O[C@H]1c1ccccc1 (stereo not given in full) | 0.108
34 | CO[C@H]1O[C@H](CO)[C@@H](OC(=O)Nc2ccc(Br)cc2)[C@H](OC(=O)c2cc3ccccc3[nH]2)[C@H]1OC(=O)c1cc2ccccc2[nH]1 | 0.451
35 | CC(CO)N1C(=O)[C@@H]2C3C(=O)OCCC/C=C\[C@H]3OC23C=CCN(c2ccc4ccccc4c2)C(=O)[C@@H]13 (stereo not given in full) | -0.377
